Values joined by “and” are separate entries in the source; they are usually repeats but may differ in a detail not shown here. Equal values may be shown once. Read-outs that look alike come from different tables or passages of the source.
Legend:
TRKC = tested on: T1, TRKC; settings: concentration: 1 μM, replicates: in singlicate, n = 1
T1 construct: gene NTRK3

TRPM6 = settings: concentration: 1 μM, replicates: in singlicate, n = 1
TSSK1B = settings: concentration: 1 μM, replicates: in singlicate; n = 1
TSSK3 = settings: concentration: 1 μM, replicates: in singlicate, n = 1
TTK = settings: concentration: 1 μM, replicates: in singlicate, n = 1
TXK = settings: concentration: 1 μM, replicates: in singlicate; n = 1
[1] = tested on: TYK2(JH1domain-catalytic); settings: concentration: 1 μM, replicates: in singlicate, n = 1
[2] = tested on: TYK2(JH2domain-pseudokinase); settings: concentration: 1 μM, replicates: in singlicate, n = 1
TYRO3 = settings: concentration: 1 μM, replicates: in singlicate; n = 1
ULK1 = settings: concentration: 1 μM, replicates: in singlicate, n = 1
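Also: KINOMEscan kinase panel screen.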

Compound	%Inh (TRKC)	%Inh (TRPM6)	%Inh (TSSK1B)	%Inh (TSSK3)	%Inh (TTK)	%Inh (TXK)	%Inh [1]	%Inh [2]	%Inh (TYRO3)	%Inh (ULK1)	%Inh (TRKC; 1 µM)	%Inh (TRPM6; 1 µM)	%Inh (TSSK3; 1 µM)	%Inh (TTK; 1 µM)	%Inh ([1]; 1 µM)	%Inh ([2]; 1 µM)	%Inh (ULK1; 1 µM)
O=C(Nc1ccccc1)Nc1ccc(Oc2ccc3nccn3n2)cc1	0%	0%	1%	0%	0%	12%	0%	0%	19%	0%	–	–	–	–	–	–	–
C[C@@H]1CCN(C(=O)CO)C[C@@H]1N(C)c1ncnc2[nH]ccc12	0%	0%	0%	0%	0%	7%	90.6%	0%	0%	0%	–	–	–	–	–	–	–
FC(F)(F)c1ccc(-c2nn3ncccc3c2-c2ccnc(Nc3cccc(C(F)(F)F)c3)n2)cc1 [GW828205]	0%	0%	0%	0%	0%	3%	0%	0%	0%	0%	–	–	–	–	–	–	–
CCc1nc(-c2cccc(C)c2)c(-c2ccnc(NC(=O)c3ccccc3)c2)s1	15%	0%	0%	1%	16%	0%	24%	17%	0%	1%	–	–	–	–	–	–	–
CC(C)N1CCC(n2cnc(-c3ccc(F)cc3)c2-c2ccnc(N)n2)CC1 [SB-223132]	0%	0%	0%	0%	14%	21%	0%	2%	0%	0%	–	–	–	–	–	–	–
CS(=O)(=O)CCNCc1ccc(-c2ccc3ncnc(Nc4ccc(OCc5ccccc5)c(Cl)c4)c3c2)o1.Cl [GW574783]	24%	7%	39%	21%	18%	10%	27%	22%	0%	0%	–	–	–	–	–	–	–
COc1ccc(Nc2nccc(N3CCC(NC(=O)Nc4ccc5c(c4)OCO5)C3)n2)cc1 (stereo not shown) [GSK1379745]	51%	0%	0%	31%	0%	3%	45%	15%	0%	9%	–	–	–	–	–	–	–
Oc1ccc2ncnc(Nc3ccc(OCc4ccccc4)cc3)c2c1 [GI262866]	0%	0%	0%	18%	13%	37%	19%	0%	0%	14%	–	–	–	–	–	–	–
CCCc1ccc(S(=O)(=O)NC2CCN(c3ccnc(Nc4ccc(OC)cc4)n3)C2)cc1 (stereo not shown) [GSK1379737]	36%	0%	0%	5%	0%	6%	53%	46%	0%	99.6%	–	–	–	–	–	–	–
Cn1ccc2ncnc(Nc3ccc(Oc4cccc(Cl)c4)c(Cl)c3)c21	11%	0%	0%	2%	16%	25%	18%	4%	4%	10%	–	–	–	–	–	–	–
CSc1ccc(NC2=C(c3ccccc3Cl)C(=O)NC2=O)cc1 [SB-342411]	0%	0%	21%	10%	0%	3%	0%	0%	5%	10%	–	–	–	–	–	–	–
O=C(CCO)NCCn1ccc2ncnc(Nc3ccc(Oc4cccc(C(F)(F)F)c4)c(Cl)c3)c21	0%	0%	0%	2%	0%	0%	0%	0%	0%	0%	–	–	–	–	–	–	–
Nc1n[nH]c2nnc(-c3ccccc3)cc12 [SB-517389]	0%	35%	9%	100%	0%	25%	36%	79%	0%	20%	–	–	–	–	–	–	–
Cc1ccc(NC(=O)c2cccc(C#N)c2)cc1-c1ccc(C(=O)Nc2ccncc2)cc1 [GSK1398463]	7%	0%	0%	0%	43%	0%	8%	13%	0%	42%	–	–	–	–	–	–	–
O=c1cc(N2CCOCC2)nc2n(Cc3cccc(Cl)c3)ccn12 [GSK2296823]	0%	11%	0%	3%	9%	18%	14%	7%	9%	16%	–	–	–	–	–	–	–
Fc1ccc(-c2ncn(CCCNCc3ccccc3)c2-c2ccncc2)cc1	19%	12%	20%	20%	0%	0%	44%	0%	0%	0%	–	–	–	–	–	–	–
Cl.Fc1ccccc1COc1ccc(Nc2ncnc3ccc(-c4nnc(C(F)(F)F)o4)cc23)cc1Cl [GW424170]	5%	0%	0%	6%	0%	18%	11%	12%	0%	0%	–	–	–	–	–	–	–

Compound	%Inh (TRKC)	%Inh (TRPM6)	%Inh (TSSK1B)	%Inh (TSSK3)	%Inh (TTK)	%Inh (TXK)	%Inh [1]	%Inh [2]	%Inh (TYRO3)	%Inh (ULK1)	%Inh (TRKC; 1 µM)	%Inh (TRPM6; 1 µM)	%Inh (TSSK3; 1 µM)	%Inh (TTK; 1 µM)	%Inh ([1]; 1 µM)	%Inh ([2]; 1 µM)	%Inh (ULK1; 1 µM)
OCCOCCn1ccc2ncnc(Nc3ccc(Oc4cccc(Cl)c4)c(Cl)c3)c21	0%	0%	0%	0%	0%	0%	0%	0%	0%	0%	–	–	–	–	–	–	–
Nc1nc(-c2cccnc2)c(-c2ccnc3ccccc23)s1 [GW684083]	25%	14%	0%	9%	0%	0%	41%	62%	0%	5%	–	–	–	–	–	–	–
Cl.c1ccc(Cn2ncc3cc(Nc4ncnc5ccccc45)ccc32)cc1 [GW273749]	0%	37%	0%	11%	18%	11%	0%	12%	0%	19%	–	–	–	–	–	–	–
COC(=O)c1cccc(NC(=O)NCCNc2ccnc(Nc3ccc(F)cc3)n2)c1 [GSK1379883]	12%	0%	0%	23%	0%	0%	11%	20%	0%	0%	–	–	–	–	–	–	–
Fc1cccc(COc2ccc(Nc3ncnc4nn5ccccc5c34)cc2Cl)c1 [GW689066]	28%	0%	0%	17%	10%	3%	29%	24%	0%	1%	–	–	–	–	–	–	–
Cc1cc(N2CCC(NS(=O)(=O)c3ccc(F)cc3)CC2)nc(Nc2cccc(C#N)c2)n1.O=C(O)C(F)(F)F [GSK1653537]	0%	0%	27%	8%	1%	0%	0%	2%	0%	0%	–	–	–	–	–	–	–
Clc1cccc(-c2nc(Nc3ccncc3)c3ccccc3n2)c1 [GW873004]	0%	0%	19%	0%	0%	1%	0%	13%	58%	0%	–	–	–	–	–	–	–
COc1ccc(-c2nc3n(c2-c2ccncc2)CCC3)cc1 [SKF-104493]	–	–	0%	–	–	0%	–	–	0%	–	25% and 5%	0% and 3%	21% and 8%	30% and 0%	7% and 0%	9% and 1%	7% and 0%
CC(=O)Nc1n[nH]c2ncc(-c3ccccc3)cc12 [SB-548492]	51%	0%	0%	0%	43%	9%	12%	81%	0%	3%	–	–	–	–	–	–	–
CS(=O)(=O)CCNCc1nc(-c2ccc3ncnc(Nc4ccc(OCc5cccc(F)c5)c(Cl)c4)c3c2)cs1.Cl [GW583340]	0%	37%	0%	12%	0%	94.7%	0%	16%	0%	0%	–	–	–	–	–	–	–
COc1ccc(NC(=O)c2ccc(-c3cc(-c4nnc(C)o4)ccc3C)cc2)cc1 [GW595885]	20%	0%	12%	44%	11%	0%	12%	22%	3%	6%	–	–	–	–	–	–	–
CN1c2ccc(-c3ccc(C(=O)NCCO)cc3)cc2-c2[nH]ncc2S1(=O)=O	0%	2%	0%	0%	10%	0%	51%	89%	25%	0%	–	–	–	–	–	–	–
O=C(c1ccc(-c2cc(-c3c[nH]nc3-c3ccccn3)ccn2)cc1)N1CCCC1 [GW792479]	0%	0%	0%	0%	29%	23%	0%	15%	0%	0%	–	–	–	–	–	–	–
Fc1cccc(COc2ccc(Nc3ncnc4sc(-c5ccc[nH]5)cc34)cc2Cl)c1 [GW707818]	14%	30%	0%	7%	0%	5%	17%	10%	0%	0%	–	–	–	–	–	–	–
CCc1nc(-c2cccc(N(C)S(=O)(=O)c3ccccc3)c2)c(-c2ccnc(Nc3ccc(N4CCN(C(C)=O)CC4)nc3)n2)s1 [GSK1645895]	0%	56%	0%	15%	9%	15%	0%	14%	0%	4%	–	–	–	–	–	–	–
COc1ccc(Nc2nccc(N3CCC(NC(=O)c4cccc(NC(C)=O)c4)C3)n2)cc1 (stereo not shown) [GSK1379732]	43%	0%	14%	11%	8%	5%	36%	30%	0%	0%	–	–	–	–	–	–	–
CN1CCC(n2cnc(-c3ccc(F)cc3)c2-c2ccnc(NC3CCNCC3)n2)CC1 [SB-229482]	9%	0%	0%	43%	0%	0%	25%	34%	0%	0%	–	–	–	–	–	–	–

From PMC5540273 (PLoS ONE, 2017)
